The values below come from PubChem BioAssay.

SMILES strings stand for the structures. A number with no mark means an inactive call. The source made the active and inactive calls.

The target of the test is Homeobox protein Hox-A13 (Mus musculus) (UniProt Q62424). Kind of test: inhibitors of HoxA13-DNA binding, primary screen, biochemical, fluorescence polarization, labeled oligonucleotide (AID 1185). As to conditions: 15 min, higher = more signal, called active from +8 up or from −8 down. For orientation: In fluorescence polarisation assays a small probe gives low polarisation when free and higher when bound to something large.
Sequence of Homeobox protein Hox-A13 (Mus musculus) (Q62424 whole entry, looked up): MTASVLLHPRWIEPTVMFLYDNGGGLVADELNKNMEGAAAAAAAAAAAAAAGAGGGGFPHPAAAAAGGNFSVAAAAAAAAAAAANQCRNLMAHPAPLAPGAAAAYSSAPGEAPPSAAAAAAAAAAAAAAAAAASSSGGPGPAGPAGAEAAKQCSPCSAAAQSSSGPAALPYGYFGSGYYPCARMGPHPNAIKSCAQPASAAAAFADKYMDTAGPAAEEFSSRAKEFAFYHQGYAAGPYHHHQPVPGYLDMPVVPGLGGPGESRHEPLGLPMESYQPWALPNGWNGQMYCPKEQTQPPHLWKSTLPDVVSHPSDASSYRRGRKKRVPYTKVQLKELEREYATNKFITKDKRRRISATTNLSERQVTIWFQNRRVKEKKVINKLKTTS
With `COc1ccc([Si](C)(C)[C@H]2[C@H](CC(=O)N3Cc4ccccc4C[C@H]3CO)O[C@@]3(C(=O)N(C)c4ccccc43)[C@@H]2C)cc1`, the z-score is -5.59.

As to `O=C1O[C@H](Cc2ccccc2)[C@@H]2[C@H]3C=CCCC=C3CN2[C@H]1Cc1ccc(O)cc1`, the z-score was -9.53 (active).

Consider `CCOc1cc(C(O)C2C=CC3C(=O)N(c4ccccc4)C(=O)C3N2Nc2ccccc2F)ccc1O` (stereo not given), for which the z-score is -3.71.

For `[N-]=[N+]=NCc1ccccc1[C@@H]1OC(c2ccc(OCCCO)cc2)=N[C@]1(Cc1ccccc1N=[N+]=[N-])C(=O)O`, the z-score was -3.59.

Regarding `[N-]=[N+]=Nc1ccccc1C[C@@]1(C(=O)NCC(O)CO)N=C(c2ccc(OCCCO)cc2)O[C@@H]1c1ccccc1` (stereo not given in full), the z-score is -5.72.

Regarding `C=CCC(OC(C)=O)[C@@H]1[C@@H](N(Cc2ccc(-c3cccc(C(F)(F)F)c3)o2)C(=O)Cc2ccc(F)cc2)c2cc(OCCCO)ccc2N1C(=O)Cc1ccc2ccccc2c1` (stereo not given in full), the z-score is -0.668.

Consider `COc1cc(CO)cc(I)c1O[C@H]1C=C(C(=O)NCCO)C[C@@H]2O[C@H]12`, for which the z-score was -7.29.

Turning to `CCCC=C(CCC)[C@@H](NC(=O)OCC(C)C)c1ccc(C(=O)OC)cc1`, the z-score is -1.31.

With `COC(=O)[C@@]1(Cc2ccc(F)cc2)[C@H]2c3cc(C(=O)N(C)C)n(CCc4ccc(O)c(O)c4)c3C[C@H]2CN1C(=O)c1ccccc1`, the z-score is -3.03.

Consider `CC(C)=CCCC(C)=CC(O)C1C=CC2C(=O)NC(=O)C2N1Nc1ccc(Cl)cc1Cl` (stereo not given), for which the z-score is -3.59.
